In PMC10668032, “Altered binding affinity of SIX1-Q177R correlates with enhanced WNT5A and WNT pathway effector expression in Wilms tumor”:
Over roughly 33,000 sequences, “e-score” has its median near -0.053; the highest 2% begin near 0.38. The full list was thinned out, with the highest values kept by preference.

The sequences below were run against T1, SIX1 homeodomain (reference allele) (human, UniProt Q15475 108-198) (assay: universal protein binding microarray; Universal all-10-mer PBM (8x60K, AMADID 030236), 300 nM GST-tagged protein, Alexa Fluor 488 anti-GST; buffer, salt, pH and temperature not stated (as in Berger); high values mean tight binding). Conditions: protein: ivt; tags: N-terminal GST; dsDNA, one strand shown.
T1 sequence: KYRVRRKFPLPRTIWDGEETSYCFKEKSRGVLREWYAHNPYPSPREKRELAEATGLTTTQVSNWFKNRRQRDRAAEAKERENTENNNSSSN
Summary of the method: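 Binding of GST-tagged homeodomains is given as 8-mer E-scores from the Universal PBM Analysis Suite. The proteins were produced by in vitro transcription/translation, quantified by anti-GST western blot against a recombinant GST standard curve, and applied in duplicate at 300 nM final concentration to universal 'all 10-mer' protein binding microarrays (8×60K format).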

Sequence	binding signal
ACTGATCG	0.156 ± 0.0405 E-score
CTATCATA	0.341 ± 0.0419 E-score
CGTATCAA	0.466 ± 0.026 E-score
AATCCGCT	0.191 ± 0.0498 E-score
AGGGATAA	0.292 ± 0.0171 E-score
AGGGGGGA	0.206 ± 0.028 E-score
CGTATCAG	0.465 ± 0.00812 E-score
ATCATGCG	0.24 ± 0.02 E-score
ACTGATCT	0.34 ± 0.0165 E-score
CGCGATAG	0.199 ± 0.0163 E-score
ATTGATAC	0.465 ± 0.0161 E-score
ATATCGCC	0.441 ± 0.0115 E-score
GCATACAC	0.155 ± 0.0339 E-score
TACCTCGA	0.159 ± 0.0128 E-score
ATCTCCCG	0.222 ± 0.0116 E-score
CCGGACAC	0.192 ± 0.0231 E-score
ATACATCC	0.365 ± 0.0231 E-score
ATCACCTA	0.232 ± 0.0325 E-score
AAGTGGAT	0.182 ± 0.0178 E-score
CCGATCAG	0.24 ± 0.0341 E-score
AGGTGTCA	0.45238 ± 0.000134 E-score
CGATATCC	0.476 ± 0.0109 E-score
AATGATCT	0.369 ± 0.0567 E-score

Sequence	binding signal
TAATATGA	0.196 ± 0.0472 E-score
ATACCACG	0.291 ± 0.0123 E-score
CAGGACAC	0.187 ± 0.0771 E-score
ATACGGAA	0.218 ± 0.0296 E-score
CAATGATA	0.418 ± 0.0312 E-score
ATACCCAA	0.401 ± 0.0166 E-score
CCAGATAA	0.234 ± 0.0252 E-score
TATGCGGA	0.284 ± 0.018 E-score
ATAGGGGA	0.287 ± 0.00909 E-score
GAGTATCC	0.4205 ± 0.00087 E-score
GATACTCA	0.429 ± 0.0251 E-score
GGATGATA	0.443 ± 0.0105 E-score
CCCGACAC	0.19 ± 0.0993 E-score
ATCTCAGA	0.31 ± 0.0258 E-score
CCCGTGTC	0.255 ± 0.0128 E-score
ATCCGGAA	0.295 ± 0.0493 E-score
CGATATGC	0.428 ± 0.00624 E-score
GATTACGC	0.225 ± 0.0112 E-score
ACTATCCA	0.241 ± 0.0211 E-score
GGGATCCC	0.415 ± 0.0591 E-score
GATACCTA	0.472 ± 0.0087 E-score
CTTAACAC	0.151 ± 0.0479 E-score
CCATATCG	0.4544 ± 0.00281 E-score

Sequence	binding signal
ATACTGAG	0.286 ± 0.0205 E-score
CTATACCA	0.245 ± 0.018 E-score
GGGGATTA	0.302 ± 0.0187 E-score
CTATCCAG	0.199 ± 0.0567 E-score
CCCATCTC	0.292 ± 0.0209 E-score
CCGCGATC	0.354 ± 0.0349 E-score
GTATACCA	0.364 ± 0.00595 E-score
AATATCTC	0.274 ± 0.0766 E-score
ACGTGATA	0.344 ± 0.0436 E-score
CAGATACC	0.433 ± 0.00544 E-score
GCGGGATA	0.3486 ± 0.00158 E-score
CAAGGGGA	0.165 ± 0.0484 E-score
CAACGATC	0.277 ± 0.0168 E-score
AACTATCC	0.281 ± 0.0413 E-score
ATCCGCGA	0.259 ± 0.011 E-score
CTAATATC	0.339 ± 0.0352 E-score
GATCTGCA	0.258 ± 0.0208 E-score
CGATCATC	0.3167 ± 0.00296 E-score
CGATACTC	0.45435 ± 0.000368 E-score
TCGATACA	0.348 ± 0.00588 E-score
ATCACCCA	0.308 ± 0.00677 E-score
CGATACAC	0.418 ± 0.0108 E-score
AATCGGAT	0.253 ± 0.0252 E-score

Sequence	binding signal
CTAATACC	0.285 ± 0.0649 E-score
CGACAGAA	0.153 ± 0.115 E-score
GATAGCGA	0.251 ± 0.00148 E-score
AGATACTA	0.316 ± 0.0687 E-score
ATGCAATA	0.192 ± 0.0352 E-score
AGATCACA	0.255 ± 0.00822 E-score
ATCCGGGA	0.295 ± 0.0471 E-score
AGATATAA	0.261 ± 0.0786 E-score
GTATTAGA	0.237 ± 0.0563 E-score
CGCTGATC	0.279 ± 0.0361 E-score
GGTCATGA	0.169 ± 0.033 E-score
ATTATCGG	0.24 ± 0.012 E-score
CTGATCTC	0.312 ± 0.016 E-score
ATAGTACG	0.209 ± 0.0147 E-score
AGATCCCC	0.384 ± 0.0161 E-score
AAGACGAT	0.17 ± 0.0796 E-score
CGGATTAG	0.251 ± 0.0088 E-score
AGATCCTC	0.329 ± 0.0109 E-score
GGAGATTA	0.197 ± 0.0921 E-score
ACTATCGC	0.2364 ± 0.00196 E-score
ATACCGCC	0.418 ± 0.0211 E-score
ACTGTATC	0.367 ± 0.00948 E-score
TATCATCA	0.412 ± 0.0218 E-score

Sequence	binding signal
ATCAGGTA	0.2929 ± 0.00141 E-score
CAGTATGA	0.151 ± 0.0873 E-score
AGACGGGA	0.2 ± 0.0154 E-score
ATACGAGG	0.232 ± 0.0433 E-score
CCCCGATC	0.346 ± 0.0685 E-score
ACTCGGGG	0.212 ± 0.0491 E-score
GGGAAACC	0.162 ± 0.106 E-score
CATCCTCC	0.153 ± 0.0426 E-score
ATCACTAC	0.287 ± 0.0143 E-score
ATCTCCTG	0.298 ± 0.00608 E-score
CATATACC	0.282 ± 0.0234 E-score
GATCCTTA	0.342 ± 0.021 E-score
AGCTGATC	0.3159 ± 0.00281 E-score
GATACACC	0.469 ± 0.00523 E-score
CTCAGATC	0.27 ± 0.00864 E-score
CCCATATC	0.4689 ± 0.00434 E-score
GGTATTCA	0.3 ± 0.0073 E-score
ATCTCTCC	0.184 ± 0.128 E-score
ACGGGATC	0.342 ± 0.0556 E-score
GGATTAGA	0.165 ± 0.00327 E-score
